HP1b binding inh – inhibitors of HP1-beta chromodomain binding to methylated histone tails | 0.56% of 390,000 active | P83916 | AlphaScreen HP1-beta / biotin-H3K9me3 peptide binding | Potency, µM (titrated, usually from 114 µM), hits mostly inhibitors; further: nearly all actives have a fitted effect of over 70% in size
Target sequence (P83916 whole entry, looked up): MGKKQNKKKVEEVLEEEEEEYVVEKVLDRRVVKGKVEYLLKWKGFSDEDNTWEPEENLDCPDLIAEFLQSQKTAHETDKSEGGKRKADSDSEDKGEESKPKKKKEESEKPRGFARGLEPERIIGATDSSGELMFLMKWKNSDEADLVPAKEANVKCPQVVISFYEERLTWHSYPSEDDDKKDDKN
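Compound inhibition of the preformed complex between 50 nM HP1-beta and 50 nM biotinylated H3K9me3 peptide was read by AlphaScreen. Buffer was PBS pH 7.4 with 0.01% Tween-20. Incubations ran 30 min at room temperature, with 10 ug/mL donor/acceptor beads.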
L3MBTL1 block – blocks human L3MBTL1 | AlphaScreen L3MBTL1–H3K9me1 peptide binding | Potency, µM (titrated, usually from 57.1 µM), hits mostly inhibitors | 0.66% of 230,000 active | AID 485360; further: nearly all actives have a fitted effect of over 60% in size
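L3MBTL1 (50 nM) pre-complexed 30 min with biotinylated H3(1-15)K9me1 peptide (75 nM), then compounds added for 30 min at room temperature; AlphaScreen streptavidin donor/nickel chelate acceptor beads (10 ug/mL final) read after 30 min dark incubation.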
Sfp PPTase inh – inhibitors of Bacillus subtilis Sfp phosphopantetheinyl transferase | Q9F4F7 | Biochemical Sfp PPTase activity, qHTS | Potency, µM, most hits filed as inhibitors | 3.5% of 310,000 active;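 further: the enzyme is Sfp with the accession as filed and its product quenches rhodamine fluorescence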
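With Hepes-Na pH 7.6 buffer containing 10 mM MgCl2, Sfp (15 nM) modified BHQ-2-YbbR (12.5 uM) using rhodamine-CoA (5 uM). Two reads 30 minutes apart at 525/598 nm yielded each well's rate.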
BAZ2B inh – inhibitors of human BAZ2B bromodomain | AID 504333 | Potency, µM (highest dose often 114 µM), hits mostly inhibitors | AlphaScreen BAZ2B-H3K14Ac peptide displacement | Q9UIF8 | 4.4% of 360,000 active; further: nearly all actives have a fitted effect of over 60% in size
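BAZ2B (50 nM) with biotin-H3(5-23)K14Ac peptide (50 nM) in PBS pH 7.4, 0.01% Tween-20, preformed 30 min, then compound 30 min at room temperature; top concentration 110uM. AlphaScreen streptavidin donor/nickel chelate acceptor beads (10 ug/mL final), 20 min dark, signal read.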
G9a inh – G9a (human) methyltransferase inhibition | Q96KQ7 | G9a H3K9 monomethylation, AlphaScreen, 2 h | Potency, µM (top dose mostly 102 µM), usual class: inhibitors | 8.8% of 350,000 active | AID 504332; further: nearly all actives have a fitted effect of over 75% in size
Target sequence (Q96KQ7 913-1193 limits assumed): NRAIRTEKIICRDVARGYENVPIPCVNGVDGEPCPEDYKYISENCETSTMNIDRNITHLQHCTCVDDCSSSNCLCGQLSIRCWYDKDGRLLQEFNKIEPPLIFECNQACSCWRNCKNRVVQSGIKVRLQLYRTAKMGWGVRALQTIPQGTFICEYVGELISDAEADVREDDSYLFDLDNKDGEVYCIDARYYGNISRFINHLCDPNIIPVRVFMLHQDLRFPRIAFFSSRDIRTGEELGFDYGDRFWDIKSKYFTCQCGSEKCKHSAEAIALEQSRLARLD
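AlphaScreen read-out: biotin-H3K9 peptide (500 nM) methylation by 20 nM enzyme with 20 uM SAM, 2 h at room temperature after 15 min compound preincubation; anti-monomethyl H3K9 antibody plus donor/acceptor beads, 10 min dark.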
JMJD2A Tudor – blocks the human JMJD2A Tudor domain; O75164; AlphaScreen JMJD2A-Tudor / H3K4me3 peptide binding; Potency, µM (top dose mostly 114 µM), most hits filed as inhibitors; 4.4% of 390,000 active; further: nearly all actives have a fitted effect of over 50% in size
A number is an active result; . = inactive; ? = inconclusive; / = not tested or not shown; ! = a repeat was not active; [ ] = dose if it differs, or a comment. Compounds with a hit are over-represented: about 12% of the library has one in this group of screens. The call rests on the fitted dose curve; in most records, active means well fitted curve in the direction sought with a large enough effect; inconclusive means small, poorly fitted or top-dose-only effect, or another doubt; inactive means no such curve, though single readings can be large; an effect the other way counts as inactive or inconclusive.

SMILES | HP1b binding inh | L3MBTL1 block | Sfp PPTase inh | BAZ2B inh | G9a inh | JMJD2A Tudor
CCOc1ccc(NC(=O)CN(C)Cc2cc(=O)n3c(-c4ccccc4)csc3n2)cc1OCC | . | ? | . | ? | 50.1µM | .
Cc1ccc(-c2cn3c(n2)sc2cc(C(=O)NCc4cccs4)ccc23)cc1 | . | / | / | . | . | .
CCCOc1ccc(Cl)cc1CNc1ccccc1 | . | . | . | . | . | .
Cc1ccc(/C=N/NC(=O)c2ccc(-c3ccccc3)cc2)o1 | . | / | . | . | . | .
CC1=C(C#N)C(=O)OC(C)(C)C1 | . | . | . | . | 13µM | .
COc1ccc(C(=O)NC(=S)NNC(=O)CNC(=O)C2CCCCC2)cc1 | . | / | . | / | 8.9µM | ?
CCCSc1nc2c([nH]c3ccccc32)c(=O)n1C | . | / | / | . | . | .
COc1ccc2c(c1)C=C(CN1CCN(Cc3ccccc3C)C(CCO)C1)CO2 (configuration not stated) | . | . | . | ? | ? | 50µM
Cc1cc(C(c2ccc(C)o2)c2ccc(C)o2)c(O)c([N+](=O)[O-])c1 | 15.8µM | / | 50.1µM | 44.7µM | 35.5µM | 39.8µM
O=C(/C=C/c1ccco1)NC(=S)NNC(=O)c1ccco1 | . | ? | . | . | 11µM | .
CCCc1c(C)nc(N2CCN(c3ccccc3OC)CC2)[nH]c1=O | . | . | . | . | . | .
O=C(Nc1ccc[n+](CC(=O)c2cccc3ccccc23)c1)c1ccccc1 | . | . | 56µM | . | 40µM | .
CCOC(=O)/C(=C/c1ccc(OC(=O)c2ccncc2)cc1)C(C)=O | . | . | . | . | 22µM | .
COc1ccc(CNS(=O)(=O)CCNC(=O)c2ccccc2)cc1 | . | . | / | . | . | .
Nc1nc(-c2ccco2)nn1C(=O)c1cccnc1 | . | . | . | . | 50µM | .
Cc1ccc(C(=O)Nn2c(O)c(C=C3N=c4ccccc4=N3)sc2=S)cc1 | . | . | 50µM | . | . | .
COc1cc(Cl)c(C)cc1N1C(=O)CN(Cc2ccccc2)C1=S | . | / | ? | . | 35µM | .
O=C(Nc1nncs1)c1cc(-c2ccco2)nc2ccccc12 | . | ? | / | / | / | ?
CCN(c1ccccc1)c1ncnc2c1cnn2-c1ccc(OC)cc1 | . | / | / | . | . | .
Cc1cccc(C)c1OCCCCN1CCNCC1 | . | . | . | ? | 25µM | 6.3µM
Cc1[nH]c2ccc3ncccc3c2c1C | . | . | . | 50.1µM | ? | .
COc1ccc(-c2nn(-c3ccccc3)cc2C2CC(c3cccs3)=NN2C(=O)CCCC(=O)O)cc1 (configuration not stated) | . | / | . | 79.4µM | ? | .
O=C(Nc1ccc2c(c1)OCO2)c1cnc2n(c1=O)CCS2 | . | . | . | . | ? | .
CN=C(Cc1ccccc1)C1=C(O)CC(C)(C)CC1=O | . | . | . | . | . | .
S=c1[nH]nc(-c2ccco2)n1/N=C/C=C/c1ccccc1 | . | . | . | . | 0.708µM | 20µM
SMILES | HP1b binding inh | L3MBTL1 block | Sfp PPTase inh | BAZ2B inh | G9a inh | JMJD2A Tudor
O=C(Cn1cc(S(=O)(=O)Cc2cccc(Cl)c2)c2ccccc21)NCc1ccccc1Cl | . | / | / | . | . | .
Cc1cc(N/N=C/c2cccc(Br)c2)nc2ccccc12 | . | . | 20µM | . | . | .
Cc1ccc(C)c(N=Cc2cc3c(cc2[N+](=O)[O-])OCO3)c1 | 45µM | / | ? | 20µM | ? | 50µM
COc1cc(C(c2c(C)[nH][nH]c2=O)c2c(C)[nH][nH]c2=O)cc(OC)c1OC | . | . | . | . | . | .
CCc1cccc(OCCCn2ccnc2)c1 | 50.1µM | . | . | 31.6µM | 15.8µM | 12.6µM
C=CCn1c(Cc2csc(N)n2)nnc1SCC(=O)Nc1ccc(C(=O)OCC)cc1 | . | ? | . | 22.4µM | . | 79.4µM
Cc1ccccc1C(=O)Nc1nnc(S(=O)(=O)N2CCCCC2)s1 | . | . | . | . | . | .
CC1(c2ccccc2)CC(C)(C)N2C(=O)/C(=C3\SC(=S)NC3=O)c3cccc1c32 (configuration not stated) | 14.1µM | . | . | ? | ? | 28.2µM
COc1ccc2nc(NN=C(C)c3ccccn3)cc(C)c2c1 | ? | / | / | / | / | 45µM
COc1ccc(OC)c(C2C(C(=O)c3ccco3)=C(O)C(=O)N2CC2CCCO2)c1 (configuration not stated) | . | / | . | ? | 50.1µM | .
Cc1ccc(NC(=O)c2cc(N(C)C)ccc2[P+](=O)O)cc1 | . | . | . | ? | 28.2µM | ?
O=C(N/N=C/c1cc2c3c(c1O)CCCN3CCC2)c1ccccc1O | . | ? | . | 31.6µM | ? | 44.7µM
Cc1ccc(OCC(=O)Nc2cc(S(=O)(=O)N3CCCCC3)ccc2N2CCN(C)CC2)c(C)c1 | . | . | / | ? | 45µM | ?
Cc1ccc(S(=O)(=O)N2CCN(CC(=O)N/N=C\c3ccccn3)CC2)cc1 | . | . | . | . | . | .
COc1ccc(CC(=O)NCc2nc3cccnc3n2Cc2ccc(C)cc2)cc1OC | . | / | / | . | . | .
O=C(CN1C(=O)CCSc2ccccc21)Nc1ccccc1F | . | / | / | . | . | .

Compound activity deposited in PubChem by National Center for Advancing Translational Sciences (NCATS).
